According to PubChem BioAssay (NCI):
Compounds without any hit were thinned out: in the full panel of roughly 83,000, 20% have a hit.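 How to read the values: 0–100, growth inhibition (40 = 60% inhibited); 0, no net growth; -100 to 0, cell death (-40 = 40% of starting cells died; -100 = all dead).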 Unmarked numbers belong to inactive results. Activity calls are given as the source filed them. Rule for the calls: active = growth percent below 10; inactive = the rest.

What was measured:
Assay in all cases: NCI-60 one-dose screen, 48 h (100 = growth as untreated, 0 = no growth, -100 = all killed)
Details in all cases: 10 µM unless noted
T-47D breast = test system: T-47D breast
BT-549 breast = test system: BT-549 breast
SW-620 colon = test system: SW-620 colon
MCF7 breast = test system: MCF7 breast
HCT-116 colon = test system: HCT-116 colon
HCC-2998 colon = test system: HCC-2998 colon
KM12 colon = test system: KM12 colon

| SMILES | growth (T-47D breast) | growth (BT-549 breast) [%] | growth (SW-620 colon) [%] | growth (MCF7 breast) [%] | growth (HCT-116 colon) [%] | growth (HCC-2998 colon) [%] | growth (KM12 colon) [%] |
| --- | --- | --- | --- | --- | --- | --- | --- |
| COCCn1cc(-c2csc(-c3c[nH]c4ccc(Br)cc34)n2)c2cccnc21 | -1.1% (active) | 22.6 | 27.9 | 12 | 24.2 | 15.3 | 13.4 |
| O=C(CN1CCN(c2cc3c(cc2F)c(=O)c(C(=O)O)cn3C2CC2)CC1)N/N=C/c1ccco1 | 86.8% | 95.2 | 99.6 | 87.1 |  | 107 | 102 |
| COc1ccc(C(=O)c2cc3c(N)c(C(=O)Nc4ccccc4)sc3nc2C)cc1 | 39% | 60.6 | 28.2 | 20.7 | 13.4 | 19 | 14.9 |
| CC(C)(C)n1cc(-c2ccnc(NCCCNS(=O)(=O)c3cccc4ccccc34)c2)c(-c2cccc(F)c2)n1 | 34% | 65.4 | 92.4 | 52.9 | 53.5 | 82.8 | 76.6 |
| CC(=O)OC(c1ccccc1)C1CCOC1=O (stereo unspecified) | 106% | 120 | 102 | 102 | 101 | 97.2 | 106 |
| CCN(CC)Cc1cc(Nc2ccnc3cc(Cl)ccc23)ccc1O | 100% | 95.5 | 88.4 | 86.9 | 79.7 | 93.2 | 87.7 |
| CCN1C(=O)N(CC)C2C1NN=c1s/c(=C3\C(=O)N(CCC(C)C)c4ccccc43)c(=O)n12 (stereo unspecified) | 80.2% | 11.6 | 31.7 | 14.9 | 10.6 | 11.6 | 17.6 |
| CCCCCCCCCCCCCCCCCCOc1ccccc1CC(=O)NCC[N+]1(C)CCCCC1 | 75.3% | 74.9 | 63.8 | 53.3 | 57.4 | 32.2 | 28.8 |
| O=C(CC(=O)Nc1cccc(C(=O)O)c1)Nc1cccc(C(=O)O)c1 | 92.4% | 98.8 | 90 | 101 | 94.3 | 102 | 112 |
| COc1ccc(/C=C(/C(=O)n2cnnn2)c2cc(OC)c(OC)c(OC)c2)cc1 | 43.1% | 38.2 | 21.2 | 16.2 | 13.7 | 28.2 | 17.7 |
| O=C(Nc1ccc(Cl)cc1)Oc1c(Cl)c(Cl)c(Cl)c(Cl)c1Cl | 84.3% | 92.6 | 101 | 86 | 89.1 | 107 | 96.6 |
